This is part of a sample that, as a whole, favours compounds with a hit. Of some 83,000 tested, about 20% had one in any assay.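 Percent growth is the endpoint: 0 to 100 indicates growth inhibition (40 means 60% inhibition), 0 means no net growth, and negative values indicate cell death.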 Activity calls are given as the source filed them. The calls were made as follows: active = growth percent below 10; inactive = the rest.
Tested on: SNB-19 CNS
Test: NCI-60 one-dose screen, 48 h (100 = growth as untreated, 0 = no growth, -100 = all killed)
Details: 10 µM unless noted

SMILES | growth
Cc1nc(Nc2ccc(N)cc2)c2ccccc2n1 | 97.7% (inactive)
COc1cccc(/C=C2\COc3ccc(O)cc3C2=O)c1OC | 67.4% (inactive)
CC(C)c1ccc(NC(=O)Cc2ccc(Nc3ncnc4cc(-c5cnn(CCN(C)C)c5)ccc34)cc2)cc1 | -86.1% [30 µM] (active)
O=C1c2cccc3c(-c4ccc(-c5nc6c7ccccc7c7ccccc7c6[nH]5)cc4)ccc(c23)C(=O)N1CCN1CCNCC1 | 103% (inactive)
O=C1/C(=C/c2ccc([N+](=O)[O-])cc2)COc2ccc(O)c(O)c21 | 15% (inactive)
Cn1ccnc1C(=O)/C=C/c1ccc(C(=O)Nc2ccc(S(F)(F)(F)(F)F)cc2)cc1 | 9.4% (active)
COc1ccc(OC)c(C(=O)Nc2cccc(-c3cc(=O)c4ccccc4o3)c2)c1 | 70.7% (inactive)
C=C1C(=O)O[C@H]2[C@H]1CC/C(COC(=O)/C=C\C(=O)NCc1ccc(Cn3c(=O)sn(CCCI)c3=O)cc1)=C\CC[C@@]1(C)O[C@@H]21 | 1.92% (active)

Tested on: U251 CNS
Test: as above
Details: 10 µM unless noted

SMILES | growth
CCCCC1COc2cccc3c(SCC(=O)N(C)c4cccc(Cl)c4)cc[n+]1c23 (configuration not stated) | 112% (inactive)
COc1ccc(-c2c(N)n[nH]c2-c2ccccc2O)cc1OC | 99.6% (inactive)
CCOC(=O)c1sc(-c2ccc(OS(=O)(=O)c3ccc(C(C)(C)C)cc3)c(C=O)c2)nc1C | 26% (inactive)
Cc1nc(Nc2ccc(NC(=S)Nc3ccccc3)cc2)nc2nc(Nc3ccc(S(=O)(=O)O)cc3)[nH]c(=O)c12 | 110% (inactive)
COc1ccc(/C=C2\COc3ccc(O)cc3C2=O)c(OC)c1 | 50.3% (inactive)
COc1ccc(/C(C)=C(\c2ccc(Cl)cc2)c2ccc(OCCCN(C)C)cc2)cc1F | 38.5% (inactive)
Cc1nc(Nc2ccc(NC(=S)Nc3ccccc3)cc2)c2ccccc2n1 | 101% (inactive)
C=C1C(=O)O[C@H]2[C@H]1CC/C(COC(=O)/C=C\C(=O)NCc1ccc(Cn3c(=O)sn(-c4ccc(OC)cc4)c3=O)cc1)=C\CC[C@@]1(C)O[C@@H]21 | -60.3% (active)
CN(C)CCn1cc(-c2ccc3c(Nc4ccc(CC(=O)Nc5cccc(F)c5)cc4)ncnc3c2)cn1 | -52.4% [30 µM] (active)
COc1cc(/C=C/c2nc(Nc3ccc(S(=O)(=O)Nc4cc(C)on4)cc3)c3ccccc3n2)ccc1O | 61.4% (inactive)
COc1ccc(/C(C)=C(\c2ccc(Cl)cc2)c2ccc(OCCN3CCCC3)cc2)cc1F | 19.1% (inactive)
Cc1nc(Nc2ccc(S(=O)(=O)Nc3cc(C)on3)cc2)c2ccccc2n1 | 101% (inactive)
COc1ccc(OC)c(/C=C2\COc3ccc(O)cc3C2=O)c1 | 84.6% (inactive)
CCN(CC)CCOc1ccc(/C(=C(\C)c2ccc(F)c(OC)c2)c2ccc(Cl)cc2)cc1 | 3.13% (active)
O[C@H]1CO[C@H]2[C@@H]1OC[C@@H]2Oc1ccc(Nc2ccnc(Nc3ccc(O[C@H]4CO[C@H]5[C@@H]4OC[C@@H]5O)c(Cl)c3)n2)cc1Cl | 7.71% (active)
CC(=O)Nc1ccc(-c2cc3c(NCc4ccc(F)cc4)ncnc3s2)cc1 | 77.6% (inactive)
C/C(Cc1ccc(Cl)cc1)=C(/c1ccc(Cl)cc1)c1ccc(OCCN(C)C)cc1 | 38.2% (inactive)
C=C1C(=O)O[C@H]2[C@H]1CC/C(COC(=O)/C=C\C(=O)NCc1ccc(Cn3c(=O)sn(CCCC)c3=O)cc1)=C\CC[C@@]1(C)O[C@@H]21 | -64.3% (active)
Cc1nc(Nc2cccc(NC(=O)Nc3ccc(Cl)cc3)c2)c2ccccc2n1 | 91.9% (inactive)
COc1ccc(/C=C2\COc3ccc(O)c(O)c3C2=O)c(OC)c1 | 44.4% (inactive)

SMILES | growth
CCN(CC)CCOc1ccc(/C(=C(\C)c2ccc(OC)c(F)c2)c2ccc(Cl)cc2)cc1 | 66.8% (inactive)
C=C1C(=O)O[C@H]2[C@H]1CC/C(COC(=O)/C=C\C(=O)NCc1ccc(Cn3c(=O)sn(-c4ccc(C#N)cc4)c3=O)cc1)=C\CC[C@@]1(C)O[C@@H]21 | -66.4% (active)
CN(C)CCN1C(=O)c2cccc3c(-c4ccc(-c5nc6c7ccccc7c7ccccc7c6[nH]5)cc4)ccc(c23)C1=O | 95.5% (inactive)
c1ccc([P+](CCCc2n(Cc3ccc4ccccc4c3)c3ccccc3[n+]2Cc2ccc3ccccc3c2)(c2ccccc2)c2ccccc2)cc1 | 46.5% (inactive)
CCCCS(=O)(=O)Oc1ccc(-c2nc(C)c(C(=O)OCC)s2)cc1C=O | 49.6% (inactive)
CCCCN(Cc1ccc(C(=O)NO)cc1)C(=O)Nc1ccc(OCCCCCCCCCn2cc(CCCCC(=O)N[C@H](C(=O)N3C[C@H](O)C[C@H]3C(=O)NCc3ccc(-c4scnc4C)cc3)C(C)(C)C)nn2)cc1 | 34.8% (inactive)
COc1ccc(/C(C)=C(\c2ccc(Cl)cc2)c2ccc(OCCN3CCCCCC3)cc2)cc1F | 39.8% (inactive)
C=C1C(=O)O[C@H]2[C@H]1CC/C(COC(=O)/C=C\C(=O)NCc1ccc(Cn3c(=O)sn(-c4ccc(Cl)cc4)c3=O)cc1)=C\CC[C@@]1(C)O[C@@H]21 | -78.3% (active)
O[C@H]1CO[C@H]2[C@@H]1OC[C@@H]2Oc1ccc(Nc2nc(Nc3ccc(F)c(Cl)c3)ncc2F)cc1Cl | 108% (inactive)
O=C(CCc1nc(-c2cccc(Cl)c2)no1)Nc1ccccn1 | 111% (inactive)
COc1ccc(Cn2cnc3cc(C(=O)Nc4cccc5ccccc45)ccc32)c(OC)c1 | 17.5% [30 µM] (inactive)
Cc1nc(Nc2ccc(N)cc2)c2ccccc2n1 | 99.1% (inactive)
COc1cccc(/C=C2\COc3ccc(O)cc3C2=O)c1OC | 54.3% (inactive)
CC(C)c1ccc(NC(=O)Cc2ccc(Nc3ncnc4cc(-c5cnn(CCN(C)C)c5)ccc34)cc2)cc1 | -65.7% [30 µM] (active)
O=C1c2cccc3c(-c4ccc(-c5nc6c7ccccc7c7ccccc7c6[nH]5)cc4)ccc(c23)C(=O)N1CCN1CCNCC1 | 62.1% (inactive)
O=C1/C(=C/c2ccc([N+](=O)[O-])cc2)COc2ccc(O)c(O)c21 | -34.7% (active)
Cn1ccnc1C(=O)/C=C/c1ccc(C(=O)Nc2ccc(S(F)(F)(F)(F)F)cc2)cc1 | -6.93% (active)
COc1ccc(OC)c(C(=O)Nc2cccc(-c3cc(=O)c4ccccc4o3)c2)c1 | 93.8% (inactive)
C=C1C(=O)O[C@H]2[C@H]1CC/C(COC(=O)/C=C\C(=O)NCc1ccc(Cn3c(=O)sn(CCCI)c3=O)cc1)=C\CC[C@@]1(C)O[C@@H]21 | -72% (active)

Reference: PubChem BioAssay (NCI)
